Reference: PubChem BioAssay AID1159580 (chemical genetic matrix, 2015)
Where “and” joins values, the source holds several entries; their conditions need not be identical. Identical values can stand only once. Hit rate of the full screen: of about 5,500 compounds, about 2,000 (36%) were called active. Not shown: some 18% with an inconclusive outcome. Cut-off read from the data, not from the text of the source: active = normalized growth mostly below about 0.91 (no sharp cut-off); inconclusive = no clear call, values can overlap the other calls; inactive = mostly above about 0.92. The list shows a part of the results.

Experiment: chemical genetic growth profiling, strain panel (AID 1159580);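 note: tested at 20 µM; growth read once vehicle control cultures reached saturation at 30 °C; 1 = growth at the plate median or of vehicle wells; lower values mean less growth of the strain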
Conditions: S. cerevisiae deletion strains, growth OD

Measured: normalized growth

CCC(C)(C)C(=O)O[C@H]1C[C@@H](C)C=C2C=C[C@H](C)[C@H](CC[C@@H]3C[C@@H](O)CC(=O)O3)[C@H]21
inactive: locus YAL013W, strain DEP1, hits give low values 0.99 | locus YAL030W, strain snc1, hits give low values 1.01 | locus YBR009C, strain hhf1, hits give low values 0.912 | locus YBR021W, strain FUR4, hits give low values 0.861 | locus YBR171W, strain sec66, hits give low values 0.998 | locus YBR229C, strain ROT2, hits give low values 1.01 | locus YCL011C, strain gbp2, hits give low values 0.944 | locus YCL029C, strain bik1, hits give low values 1.04 | locus YCL061C, strain MRC1, hits give low values 1.01 | locus YCL069W, strain vba3, hits give low values 0.955 | locus YCR088W, strain abp1, hits give low values 1.02 | locus YDL005C, strain med2, hits give low values 1.02 | locus YDL035C, strain GPR1, hits give low values 0.97 | locus YDL040C, strain nat1, hits give low values 0.997 | locus YDL074C, strain BRE1, hits give low values 0.866 | locus YDL101C, strain DUN1, hits give low values 0.98 | locus YDL134C, strain PPH21, hits give low values 1.01 | locus YDL185W, strain tfp1, hits give low values 0.955 | locus YDL192W, strain arf1, hits give low values 1.02 | locus YDR001C, strain nth1, hits give low values 1.02 | locus YDR069C, strain doa4, hits give low values 1 | locus YDR101C, strain arx1, hits give low values 1.04 | locus YDR150W, strain NUM1, hits give low values 1.01 | locus YDR159W, strain sac3, hits give low values 0.93 | locus YDR162C, strain NBP2, hits give low values 0.937 | locus YDR195W, strain ref2 1.01 | locus YDR297W, strain sur2, hits give low values 0.999 | locus YDR318W, strain mcm21, hits give low values 1 | locus YDR334W, strain swr1, hits give low values 0.941 | locus YDR335W, strain msn5, hits give low values 0.979 | locus YDR388W, hits give low values 1.02 | locus YDR502C, strain sam2, hits give low values 1.02 | locus YEL003W, strain gim4, hits give low values 0.973 | locus YEL037C, strain rad23, hits give low values 1 | locus YEL061C, strain CIN8 (second series), hits give low values 0.988 | locus YEL061C, strain CIN8, hits give low values 0.995 | locus YER016W, strain bim1, hits give low values 0.953 | locus YER110C, hits give low values 1.04 | locus YER111C, strain swi4, hits give low values 1.01 | locus YER155C, strain BEM2 (second series), hits give low values 1 | locus YER155C, strain BEM2, hits give low values 0.996 | locus YER167W, strain BCK2, hits give low values 0.982 | locus YFR010W, strain ubp6, hits give low values 0.973 | locus YGL078C, strain dbp3, hits give low values 1.03 | locus YGL086W, strain mad1, hits give low values 0.991 | locus YGL167C, strain pmr1, hits give low values 1.01 | locus YGL173C, strain kem1, hits give low values 0.997 | locus YGL227W, strain vid30, hits give low values 1.02 | locus YGL240W, strain doc1, hits give low values 1.03 | locus YGL248W, strain PDE1, hits give low values 1.01 | locus YGR078C, strain PAC10, hits give low values 0.966 | locus YGR135W, strain pre9, hits give low values 1.01 | locus YGR252W, strain gcn5, hits give low values 0.983 | locus YHR013C, strain ard1, hits give low values 0.912 | locus YHR030C, strain SLT2, hits give low values 1.02 and 0.921 | locus YHR079C, strain IRE1 (second series), hits give low values 1.03 | locus YHR079C, strain IRE1, hits give low values 0.948 | locus YHR094C, strain hxt1, hits give low values 1.03 | locus YHR129C, strain ARP1, hits give low values 1.02 | locus YHR200W, strain rpn10, hits give low values 1.03 | locus YIL066C, strain RNR3, hits give low values 0.992 | locus YIL073C, strain SPO22, hits give low values 0.902 | locus YIL125W, strain kgd1, hits give low values 1.04 | locus YIR030C, strain dcg1, hits give low values 1.05 | locus YJL092W, strain hpr5, hits give low values 1.01 | locus YJL095W, strain BCK1 (second series), hits give low values 0.951 | locus YJL095W, strain BCK1, hits give low values 0.893 and 0.915 | locus YJL115W, strain asf1, hits give low values 1.02 | locus YJL129C, strain trk1, hits give low values 0.934 | locus YJL134W, strain LCB3, hits give low values 1.01 | locus YJL154C, strain vps35, hits give low values 1.01 | locus YJL164C, strain tpk1, hits give low values 0.919 | locus YJL166W, strain qcr8, hits give low values 0.955 | locus YJL168C, strain set2, hits give low values 1.02 | locus YJL187C, strain SWE1 (second series), hits give low values 0.995 | locus YJL187C, strain SWE1, hits give low values 0.976 | locus YJR043C, strain POL32, hits give low values 1.01 | locus YJR066W, strain TOR1, hits give low values 0.84
active: locus YAL021C, strain ccr4, hits give low values 0.703 | locus YAL026C, strain drs2, hits give low values 0.828 | locus YBL061C, strain skt5, hits give low values 0.855 | locus YBR023C, strain chs3, hits give low values 0.841 | locus YBR231C, strain swc5, hits give low values 0.776 | locus YBR279W, strain paf1, hits give low values 0.851 | locus YCL016C, strain dcc1, hits give low values 0.909 | locus YDR137W, strain rgp1, hits give low values 1.35 [resistant] | locus YDR392W, strain spt3, hits give low values 0.528 | locus YER015W, strain faa2, hits give low values 0.842 | locus YGL253W, strain hxk2, hits give low values 0.787 | locus YGR229C, strain SMI1, hits give low values 0.783 | locus YHR027C, strain rpn1, hits give low values 0.875 | locus YHR142W, strain chs7, hits give low values 0.79
